# Rows were chosen to be rich in hits. Some 2.4% of all compounds tested hit in one or more screens of this group.
# PKM2 activator – activators of human pyruvate kinase M2 | actives 0.34% (n = 260,000) | purified PKM2, Kinase-Glo ATP luminescence, activation; response scale: 0% is enzyme alone, no compound | P14618 | AID 1631 | Potency, µM (doses to about 57.5 µM), without a hit: at the highest dose activation, most hits filed as activators; note: % is set by controls: 0 for no effect and ±100 for the full control effect; nearly all actives have a fitted effect of over 55% in size
#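 Kinase-Glo luminescence reports ATP generated from ADP (0.1 mM) and PEP (0.5 mM) by purified hPK-M2 after 1 h at room temperature, pH 7.2 imidazole buffer; intermediate enzyme activity allows detecting inhibitors and activators.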
# Rango-impB inh – Rango-importin beta binding inhibition; actives 0.031% (n = 340,000); Rango CFP/YFP FRET sensor + importin beta, 45 min; Potency, µM (titrated, usually from 92.2 µM), for inactives: top-dose inhibition of complex formation; AID 540263; Q14974; calls by dose curve;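 note: 0% = DMSO wells and 100% = buffer wells lacking importin beta; nearly all actives have a fitted effect of over 15% in size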
#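 FRET biosensor (snurportin 1 IBB flanked by EYFP and cerulean), 50 nM, with compound 5 min, then 0.125 microM importin beta in PBS, 1 mM DTT, 0.02% Tween-20, 0.1% BSA. CFP/YFP ratio read after 45 min at room temperature; pre-read flags interference.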
# Tb PFK inh – blocks T. brucei phosphofructokinase; T. brucei PFK, ADP-Glo luminescence; Potency, µM (series often up to 57.5 µM), without a hit: at the highest dose activity, negative = inhibition, actives largely listed as inhibitors; actives 0.17% (n = 330,000); O15648;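 note: 0% = uninhibited 1x PFK enzyme wells and -100% = no-enzyme wells; nearly all actives have a fitted effect of over 60% in size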
# Target sequence (O15648 whole entry, looked up): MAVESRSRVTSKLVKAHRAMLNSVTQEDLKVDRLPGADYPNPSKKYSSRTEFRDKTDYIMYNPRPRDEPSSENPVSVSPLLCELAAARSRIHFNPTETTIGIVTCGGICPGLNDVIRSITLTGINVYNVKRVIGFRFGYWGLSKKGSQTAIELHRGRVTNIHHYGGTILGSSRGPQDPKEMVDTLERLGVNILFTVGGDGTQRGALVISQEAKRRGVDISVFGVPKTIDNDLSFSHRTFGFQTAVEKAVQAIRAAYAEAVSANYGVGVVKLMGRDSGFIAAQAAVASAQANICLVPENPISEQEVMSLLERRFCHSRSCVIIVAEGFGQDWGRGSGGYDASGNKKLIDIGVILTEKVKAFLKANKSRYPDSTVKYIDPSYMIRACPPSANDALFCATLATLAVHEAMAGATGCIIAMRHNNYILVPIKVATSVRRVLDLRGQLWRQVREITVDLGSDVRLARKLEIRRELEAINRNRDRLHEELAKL
#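 Luminescent ADP detection (ADP-Glo, two-step: ATP depletion then ADP-to-ATP conversion for luciferase) reported PFK activity after 45 min room-temperature reaction of 1.25 nM enzyme with 0.5 mM F6P and 0.1 mM ATP at pH 8.0.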
# PGK inhibitor – inhibitors of T. brucei phosphoglycerate kinase; P07378; PGK/GAPDH coupled, Kinase-Glo luminescence, 60 min; Potency, µM (doses to about 57.5 µM), for the others: at the highest dose activity change, negative = inhibition, hits mostly inhibitors; actives 0.043% (n = 380,000); AID 602233; note: % is set by controls: 0 for no effect and ±100 for the full control effect; nearly all actives have a fitted effect of over 60% in size
#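 Recombinant glycosomal PGK reaction used 1,3-bisphosphoglycerate generated in-well by GAPDH (100nM final) in 100mM TEA pH 7.6, 5mM MgCl2, 0.01% Tween-20. After 60 minutes at room temperature, ATP was read by Kinase-Glo Plus luminescence end-point.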
# Rango release inh – inhibition of RanGTP-driven Rango-importin beta dissociation. Biochemical FRET Rango-importin beta, RanGTP-induced dissociation. Potency, µM (top dose mostly 46.1 µM), for inactives: top-dose activity change, negative = inhibition. actives 0.071% (n = 340,000). AID 540253; calls by dose curve; note: % of control where 0% means no effect; nearly all actives have a fitted effect of over 45% in size
#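 Compounds sat 5 min at room temperature with 0.1 uM Rango biosensor plus 0.25 uM importin beta, then FRET pre-read. RanGTP-RCC1 (0.6 uM Ran, 2mM GTP, 0.2 uM RCC1) added for 45 min, and the CFP/YFP post-read measured blocked complex dissociation.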
# ELG1 repair inh – ELG1-dependent DNA repair inhibition | HEK293T ELG1-luciferase reporter, luminescence, 16 h; DNA damage induced by 5-fluorouridine | Potency, µM (series often up to 46.1 µM), for the others: top-dose activity change, negative = inhibition, hits mostly inhibitors | actives 2.3% (n = 330,000); note: % is set by controls: 0 for no effect and ±100 for the full control effect; nearly all actives have a fitted effect of over 55% in size
#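 5-Fluorouridine DNA damage + compound/DMSO, 2,000 cells/well, 16 h, 37 °C/5% CO2. ONE-Glo, 30 min RT, luminescence. Readout = decrease in reporter signal.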
# Numbers without * were called inactive; i = inactive; ? = inconclusive; . = no result given; [ ] = another dose, or the depositor's remark. Unless noted, calls come from the whole dose curve; as a rule, active = well fitted curve in the direction sought with a large enough effect; inconclusive = small, poorly fitted or top-dose-only effect, or another doubt; inactive = no such curve, though single readings can be large; an effect the other way counts as inactive or inconclusive. Potency is the fitted concentration of half-maximal effect.
SMILES,PKM2 activator,Rango-impB inh,Tb PFK inh,PGK inhibitor,Rango release inh,ELG1 repair inh
COCCn1c(C)cc(C(=O)COc2nc3ccccc3nc2C)c1C,-2.1%,1.3%,-0.9%,8.1%,-8.5%,23.1µM*
Cc1ccc(N2CC(NC(=O)N3CCN(C(=O)c4ccco4)CC3)CC2=O)cc1 (stereo not given),.,1.0%,1.2%,4.8%,-22.9%,0.1%
Cc1[nH]n(-c2ccccc2)c(=O)c1/C=N/NC(=O)c1ccccc1F,.,4.2%,4.1%,-4.9%,0.6%,2.31µM*
CN(C(=O)COC(=O)/C=C/c1cccc([N+](=O)[O-])c1)C1CCS(=O)(=O)C1 (stereo not given),-0.4%,-6.5%,-7.9%,-2.0%,11.5%,13µM*
CN(c1ccccc1)S(=O)(=O)c1ccc(Cl)c(C(=O)Nc2nc3ccccc3[nH]2)c1,-3.5%,-1.8%,7.8%,-0.8%,-24.2%,23.1µM*
Cc1ccc(F)cc1NC(=O)N1CCN(c2ccnc3cc(Cl)ccc23)CC1,11.7%,-0.2%,-6.9%,-10.2%,0.8%,?
Cc1cc2c(C)nc(Cc3ccccc3)nc2o1,0.7%,0.6%,0.9%,i,-7.5%,18.4µM*
O=C(Nc1ccccc1C(=O)Nc1ccncc1)c1ccccc1,-2.9%,7.7%,1.2%,-8.7%,-7.2%,20.2%
COC(=O)c1[nH]c2ccc(C)cc2c1NC(=O)CN1CCC(C)CC1,1.1%,-1.3%,-5.2%,6.2%,6.6%,0.0%
CC(=O)Nc1ccc(Nc2nc3ccccc3n3cnnc23)cc1,.,-2.2%,-3.2%,-6.9%,13.9%,16.3%
CC(C)(C)[C@@H]1C=C(C(=O)N2CCN(Cc3ccccc3)CC2)O[C@H](OCc2ccc(CO)cc2)C1,2.8%,-0.1%,-3.2%,6.0%,-13.7%,-8.2%
Cc1c(C(=O)N2CCN(c3ccc(F)cc3)CC2)sc2ncnc(N3CCN(c4ccccn4)CC3)c12,2.2%,-3.7%,0.7%,-2.9%,14.3%,6.51µM*
O=C(CSc1nc2ccccc2n1Cc1ccccc1Cl)N/N=C/c1ccccc1C(=O)O,25.1µM*,0.8%,4.8%,i,-11.9%,-3.4%
O=C(CCn1nc(-c2ccc(Cl)cc2)c2ccccc2c1=O)NN1CCOCC1,0.5%,1.5%,0.0%,0.5%,8.9%,-6.2%
COc1ccc(CCNC(=O)C(=O)NCC2OCCN2S(=O)(=O)c2ccccc2)cc1 (stereo not given),-3.1%,-2.9%,-1.3%,-9.6%,-1.3%,-4.0%
Cc1nn(S(=O)(=O)c2cccs2)c(C)c1Sc1ccc([N+](=O)[O-])cc1,2.8%,3.4%,1.7%,-0.4%,2.3%,-15.8%
Cc1ccc(C)c(NC(=O)CCC(=O)NNS(=O)(=O)c2ccc(Cl)cc2)c1,.,4.3%,-0.6%,i,3.3%,-10.8%
CCC(C)[C@H]1COCCS(=O)(=O)N1Cc1ccc(Br)cc1 (stereo not given in full),-2.5%,0.1%,1.6%,-1.8%,-4.9%,-11.0%
CCc1nnc(NC(=O)c2ccc(Cl)c(S(=O)(=O)N3CCc4ccccc43)c2)s1,5.2%,?,0.0%,-0.1%,-8.2%,23.1µM*
CN(C)C(=O)c1cc(C(=O)c2ccc(F)cc2C(F)(F)F)c[nH]1,.,2.7%,2.0%,3.7%,-3.8%,8.2µM*
Cc1nc(Nc2ccc(C(=O)O)cc2)nc(Nc2ccc(C(=O)O)cc2)c1[N+](=O)[O-],-3.0%,8.6%,6.3%,-5.9%,-11.9%,4.7%
CC(C)(C)C(=O)Nc1ccc2c(c1)OCCOCCOc1cc(NC(=O)C(C)(C)C)ccc1OCCOCCO2,-11.4%,5.6%,-0.9%,9.6%,-8.6%,7.3µM*
CC[n+]1c(/C=C/c2ccc(N(C)C)cc2)ccc2ccccc21,-28.2%,3.9%,-28.2%,?,-1.5%,11.7%
COC(=O)c1cc(C(=O)OCC(=O)N(C)C2CCS(=O)(=O)C2)cc([N+](=O)[O-])c1 (stereo not given),-2.1%,3.7%,-5.5%,-2.2%,-3.1%,3.9%
COc1cc2cc(C#N)c(SCC(=O)N3CCOCC3)nc2cc1OC,3.7%,?,-5.2%,-4.5%,?,-3.7%
SMILES,PKM2 activator,Rango-impB inh,Tb PFK inh,PGK inhibitor,Rango release inh,ELG1 repair inh
S=c1[nH]nc(-c2cc(-c3ccccc3)n[nH]2)n1/N=C/c1ccc(Br)s1,-3.0%,6.9%,-2.9%,-2.5%,-8.7%,?
O=C(CCSCc1ccccc1F)NCc1ccc(F)cc1,.,-1.9%,5.5%,4.8%,7.0%,4.3%
Cc1sc(NC(=O)c2ccco2)c(C(c2cccnc2)N2CCN(CCO)CC2)c1C (stereo not given),4.4%,0.5%,1.5%,5.9%,5.7%,-2.1%
CCN(Cc1ccccc1)S(=O)(=O)c1ccc(C(=O)N2CCN(c3nc4ccccc4s3)CC2)cc1,-1.4%,2.5%,3.7%,3.7%,?,11.6µM*
O=C(/C=C/c1cccc([N+](=O)[O-])c1)Nc1cccc(NC(=O)c2ccco2)c1,-5.1%,4.5%,-16.7%,-0.5%,-9.4%,20.6µM*
C=CCOc1ccc(C2NC(=S)NC3=C2CCc2ccccc23)cc1 (stereo not given),4.2%,-2.6%,0.0%,-9.1%,-0.5%,5.17µM*
COC(=O)c1cc(C)sc1NC(=O)CN1CCN(C(=O)c2ccco2)CC1,4.9%,4.0%,-1.6%,-1.7%,2.5%,20.6µM*
Cc1ccc(N(C)C(=O)CN2C(=O)CCc3cc(S(=O)(=O)N4CCOCC4)ccc32)cc1,.,.,.,2.9%,.,.
O=c1[nH]nnc2sc3c(c12)CCCC3,1.5%,4.4%,2.6%,-0.1%,-3.5%,13µM*
O=S(=O)(c1cccs1)N1CCN(Cc2nc3ccccc3s2)CC1,22.4µM*,-0.3%,-1.0%,12.7%,16.4%,?
CCOC(=O)c1ccccc1NC(=O)CSc1nnc(CC)n2c1cc1occc12,.,.,.,-5.6%,.,.
CCCn1c(=O)cc(N)n(-c2ccc(OC(F)(F)F)cc2)c1=O,.,0.6%,1.6%,1.0%,13.5%,1.3%
O=C(OCc1nc2ccccc2s1)C1CCN(S(=O)(=O)c2cccs2)CC1,8.91µM*,?,?,7.1%,2.7%,?
Cc1cc(C)c2c(=O)n(CC(=O)N3CCC(Cc4ccccc4)CC3)sc2n1,1.58µM*,.,?,.,.,4.8%
COc1ccc(OC)c(NC(=O)c2cc(-c3ccc(Cl)s3)nc3ccccc23)c1,.,.,.,i,.,.
NC(=S)n1[nH]c(-c2ccc([N+](=O)[O-])cc2)c(N=Nc2ccccc2[N+](=O)[O-])c1=O,?,1.3%,-1.7%,-7.8%,-9.2%,?
CN(C)S(=O)(=O)c1cccc(NC(=O)c2cnccn2)c1,-20.2%,.,2.2%,.,.,8.4%
Cc1ccc(NC(=O)C2CCN(S(=O)(=O)c3cccc4nonc34)CC2)nc1,1.3%,?,-5.0%,-2.2%,-6.9%,20.6µM*
